# Measurements: PubChem BioAssay (EPA / NIEHS)
# The source made the active and inactive calls. The calls were made as follows: active = hit-call score of the fitted dose curve at least 0.9, where 1 is the maximum; inactive = score below 0.9.
# Read-out: Interleukin 17F (IL17F), IL17F (gene 112744)
# Assay: BSK_BT_xIL17F: BioMAP Diversity Plus: BT Assay for Interleukin 17F (IL17F) Biomarker Activity (AID 2284243)
# Details: primary human B cells with PBMC
# Method: BSK_BT is a cell-based, multiplexed-readout assay that uses B cell and peripheral blood mononuclear cells, a human vascular primary cell co-culture, with measurements taken at 24 hours after chemical dosing in a microplate: 96-well plate.BSK_BT_xIL17F is an assay component measured in the BSK_BT assay. It measures secreted IL-17F related to regulation of gene expression using LumineX xMAP technology.Data from the assay component BSK_BT_xIL17F was analyzed at the endpoint, BSK_BT_xIL17F, in the positive analysis fitting direction relative to DMSO as the negative control and baseline of activity. Using a type of cytokine quantitation reporter, gain or loss-of-signal activity can be used to understand protein changes. To generalize the intended target to other relatable targets, this assay endpoint is annotated to the 'cytokine' intended target family, where the subfamily is 'interleukins'.
# The levels of cell surface (or secreted, indicated by the prefix "s") biomarker endpoints were measured by ELISA. Overt cytotoxicity to cells in confluent adherent cultures (all systems other than the BT system) was assessed by measuring total protein levels using sulforhodamine B (SRB) staining in parallel cultures at the time of biomarker measurements, indicated as SRB endpoints. For proliferation assays for adherent cell types, individual cell types are cultured at sub-confluence and relative cell numbers quantified by SRB staining at time points optimized for each system (48 h: 3C and CASM3C systems; 72 h: BT and HDF3CGF systems; 96 h: SAg system). SRB was performed by staining cells with 0.1% SRB after fixation with 10% TCA and reading wells at 560 nm.Viability and proliferation of PBMC (T cells) was quantified by Alamar Blue reduction for the SAg and BT systems. For PBMC viability (referred to as PBMC Cytotoxicity within the assay endpoint names), cells were plated (75,000/well in a 96-well plate) and then chemical samples added for 1 h before addition of activators, SEB and TSST-1 (20 ng/mL final concentration each). Cells were incubated for 90 h. Then, Alamar Blue (20 uL/well) (Invitrogen, Cat DAL1100) was added for 6 h, and the plates were read with a fluorescence microplate reader at 546/580 nm (excitation/emission). For PBMC proliferation, cells were plated and activated as above but incubated for only 16 h prior to addition of Alamar Blue. Plates were read after 6 h.
SMILES,outcome,AC50
CCCCCCCCC=O,inactive,
c1ccc2c(c1)c1cccc3ccc4cccc2c4c31,,20 µM (active)
CCCCC(CC)COC(=O)/C=C\C(=O)OCC(CC)CCCC (stereo not drawn),inactive,
O=C(O)C[C@H](O)C[C@H](O)/C=C/c1c(C2CC2)nc2ccccc2c1-c1ccc(F)cc1,,3.26 µM (active)
CCCCC(CC)COCCC#N (stereo not drawn),inactive,
Cc1ccc2n[nH]nc2c1,inactive,
CC(=O)O[C@]1(C(C)=O)CC[C@H]2[C@@H]3C[C@H](C)C4=CC(=O)CC[C@]4(C)[C@H]3CC[C@@]21C,,10 µM (active)
O=C1OC2(c3cc(Br)c(O)c(Br)c3Oc3c2cc(Br)c(O)c3Br)c2c(Cl)c(Cl)c(Cl)c(Cl)c21,inactive,
CCn1c2ccccc2c2cc(N)ccc21,inactive,
Nc1cc([N+](=O)[O-])ccc1Cl,inactive,
CN(CCOc1ccc(CC2SC(=O)NC2=O)cc1)c1ccccn1 (stereo not drawn),inactive,
N#Cc1ccc(CC(=NNC(=O)Nc2ccc(OC(F)(F)F)cc2)c2cccc(C(F)(F)F)c2)cc1,inactive,
CCc1c(C)cc(N)c(CC)c1N,inactive,
Cc1ccc(O)c(C(C)(C)C)c1,inactive,
O=[N+]([O-])c1cc(C(F)(F)F)ccc1Cl,inactive,
CC1CCC(C(C)CS)CC1S (stereo not drawn),inactive,
CCCCCCCCCCCCCCCCCC(=O)OCC(CC)CCCC (stereo not drawn),inactive,
CCCCCCCCCC=O,inactive,
O=C=NC1CCC(CC2CCC(N=C=O)CC2)CC1 (stereo not drawn),inactive,

SMILES,outcome,AC50
CC(C)c1ccc(C(C)C)cc1,inactive,
Cc1ccc(Nc2ccc(O)c3c2C(=O)c2ccccc2C3=O)cc1,inactive,
C=C[Si](OCC)(OCC)OCC,inactive,
CC(=O)/C=C/C1=C(C)CCCC1(C)C,inactive,
C#C[C@]1(O)CC[C@H]2[C@@H]3CCC4=Cc5oncc5C[C@]4(C)[C@H]3CC[C@@]21C,,25.3 µM (active)
COC(=O)c1ccc(C)cc1,inactive,
CC(C)(COC(=O)c1ccccc1)COC(=O)c1ccccc1,inactive,
O=C(O)c1cn(C2CC2)c2cc(N3CCNCC3)c(F)cc2c1=O,inactive,
O=C(O)c1cn(-c2ccc(F)cc2)c2cc(N3CCNCC3)c(F)cc2c1=O,inactive,
CC(C)Oc1ccccc1O,inactive,
CNC[C@H](O)c1cccc(O)c1,inactive,
CCCCC/C=C/C=C/C=O,,30.7 µM (active)
c1ccc2sc(SN(C3CCCCC3)C3CCCCC3)nc2c1,inactive,
C=C(C)C(=O)O[C@H]1C[C@@H]2CC[C@@]1(C)C2(C)C,inactive,
CC(=O)Nc1ccccc1O,inactive,
CC1COc2ccccc2N1C(=O)C(Cl)Cl (stereo not drawn),inactive,
O=C1CCCCCCCCCCCCCCO1,,31.2 µM (active)
BrC1CCC(Br)C(Br)CCC(Br)C(Br)CCC1Br (stereo not drawn),,25 µM (active)
O=P(c1ccccc1)(c1ccccc1)c1ccccc1,inactive,
